Compound activity from PubChem BioAssay.
TSHR agonist = TSH receptor (human) agonism; P16473; HEK293-CNG-TSHR cells (CNG channel as cAMP sensor), membrane potential dye, cAMP; Potency, µM (titrated, usually from 57.1 µM), actives largely listed as activators; actives 0.48% (n = 73,000); AID 926; active = well fitted activation curve with a large enough effect in the main read-out, with a control signal flat, not every such curve was filed as active; inconclusive = small, poorly fitted or top-dose-only effect, or a change in a side signal; inactive = no such curve, though single readings can be large or run the other way; reference of the percent scale not stated here;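 also: the control signal comes from parental cells without the receptor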
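HEK 293 cells stably expressing TSHR and a cAMP-gated CNG channel; parental CNG-only cells as counterscreen. Cells preloaded 60 min with membrane potential dye plus 100 uM RO 20-1724, then compound 30 min; fluorescence read at 590 nm.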
Casp1 inh = caspase-1 (human) inhibition, allosteric or competitive. P29466. Caspase-1 enzyme, Ac-WEHD-AFC fluorogenic rate. Potency, µM (titrated, usually from 57.5 µM), usual class: inhibitors. actives 0.03% (n = 75,000). AID 900
Target sequence (P29466 120-297 limits assumed): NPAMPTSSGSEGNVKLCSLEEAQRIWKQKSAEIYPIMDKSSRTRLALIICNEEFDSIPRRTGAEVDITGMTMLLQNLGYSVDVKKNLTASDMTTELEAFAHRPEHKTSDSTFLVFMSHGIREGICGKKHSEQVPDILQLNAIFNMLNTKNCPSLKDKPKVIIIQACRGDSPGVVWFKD
Target sequence (P29466 317-404 limits assumed): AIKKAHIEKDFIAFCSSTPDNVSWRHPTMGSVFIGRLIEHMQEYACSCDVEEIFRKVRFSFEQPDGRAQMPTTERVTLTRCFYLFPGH
Casp7 inh = allosteric or competitive inhibitors of human caspase-7 | P55210 | recombinant caspase-7, Ac-DEVD-AFC fluorescence rate | Potency, µM (titrated, usually from 57.5 µM), actives largely listed as inhibitors | actives 0.02% (n = 75,000) | AID 889; active = well fitted inhibition curve with a large enough effect in the main read-out, with a control signal flat, not every such curve was filed as active; inconclusive = small, poorly fitted or top-dose-only effect, or a change in a side signal
HEK293 cAMP ctrl = parental HEK293 cAMP activation (counter-screen); parental HEK293 CNG cAMP sensor, membrane potential fluorescence; Potency, µM (titrated, usually from 57.1 µM), usual class: activators; actives 2.5% (n = 73,000); AID 938; also: nearly all actives have a fitted effect of over 55% in size
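Parental HEK 293 cells stably expressing a cAMP-gated CNG channel were loaded with membrane potential dye containing 100 uM RO 20-1724 for 60 min. Compound added for 30 min; depolarization read as fluorescence intensity at 590 nm.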
CRE Fsk mod = CRE-bla signaling modulation under forskolin stimulation | CHO CRE-bla reporter (cAMP response element driving beta-lactamase), forskolin EC10, beta-lactamase ratio | Potency, µM (series often up to 38.2 µM), usual class: activators | actives 2.5% (n = 71,000) | AID 662; active = well fitted activation curve with a large enough effect in the signal ratio, with a control signal flat, not every such curve was filed as active; inconclusive = small, poorly fitted or top-dose-only effect, or effect the other way, or a change in a side signal; the % refers to the signal ratio
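Using CellSensor CRE-bla CHO cells in Opti-MEM with 0.5% dialyzed FBS, compounds were titrated with EC10 NKH 477 for 3 h at 37 °C. CCF4 ratio (460/530 nm) gave %Activity; AC50 derived.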
USP2a inh = blocks human ubiquitin-specific protease USP2a; Potency, µM (titrated, usually from 38.3 µM), most hits filed as inhibitors; O75604; actives 0.1% (n = 60,000); USP2a enzymatic assay, qHTS inhibition; also: nearly all actives have a fitted effect of over 60% in size
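Coupled readout: USP2-cleaved Ub-PLA2 (20nM final) turns over NBD C6-HPC (20uM final), Ex 460nm/Em 535nm after 2.5 h, time-zero read flagging artifacts. Enzyme (20nM final, pH 8.0 Tris) given 30 min RT with compound first; NEM defines full inhibition.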
Each line names hits and unclear results; the compound was inactive in the other large screens. This is a sample that favours compounds with a hit; in the whole collection about 5% have one here. Unless noted, calls follow the shape of the dose curve; as a rule, active = well fitted curve in the direction sought with a large enough effect; inconclusive = small, poorly fitted or top-dose-only effect, or another doubt; inactive = no such curve, though single readings can be large; an effect the other way counts as inactive or inconclusive.

COc1ccc(CCNC(=O)CSc2nnnn2-c2ccccc2)cc1	none
COC(=O)[C@@]1(Cc2ccccc2)[C@H]2c3cc(C(=O)N4CCCC4)n(CCc4ccccn4)c3C[C@H]2CN1C(=O)c1ccccc1	TSHR agonist inconclusive, HEK293 cAMP ctrl 16µM, CRE Fsk mod inconclusive (no result: USP2a inh)
C=C(C)C1CC=C(C)C(OC(C)=O)C1 (stereo unspecified)	TSHR agonist inconclusive (no result: USP2a inh)
O=C(O)c1ccccc1NS(=O)(=O)c1ccc(Cl)c(Cl)c1	none (no result: CRE Fsk mod, USP2a inh)
CN(C)Cc1ccc(C(C)(C)C)cc1-c1cc(C(C)(C)C)ccc1CN(C)C	none (no result: USP2a inh)
CC1CCN(C(=O)COC(=O)c2cc3ccccc3cc2O)CC1	TSHR agonist inconclusive, HEK293 cAMP ctrl 0.199µM
N#Cc1c(C(F)(F)F)cc(-c2ccco2)nc1SCc1ccccn1	TSHR agonist inconclusive, HEK293 cAMP ctrl 31.6µM, CRE Fsk mod inconclusive
CCOC(=O)c1cnc(-n2nc(C)cc2C)nc1NCc1ccccc1	TSHR agonist inconclusive, HEK293 cAMP ctrl 20µM
O=C1c2ccc(O)c(O)c2C(=O)c2c(O)ccc(O)c21	USP2a inh 3.98µM (no result: TSHR agonist, HEK293 cAMP ctrl, CRE Fsk mod)
O=C(O)c1ccc(S(=O)(=O)c2ccc3c(c2)C(=O)N(Cc2ccco2)C3=O)cc1	TSHR agonist 32µM
COc1ccc(C(=O)Nc2cccc3c2C(=O)NC3=O)cc1S(=O)(=O)N1CCOCC1	Casp7 inh inconclusive, CRE Fsk mod 2.5µM (no result: Casp1 inh)
COc1ccc(OC)c(CNc2nc3ccccc3n2CCN2CCCCC2)c1	CRE Fsk mod inconclusive
CCCn1c(C)nc2c(N(CCOC)CCOC)nc(C)nc21	CRE Fsk mod 12.6µM (no result: USP2a inh)
COC(=O)C1CCN(C(c2cc(OC)c(OC)c(OC)c2)c2sc3nc(C)nn3c2O)CC1 (stereo unspecified)	CRE Fsk mod 13µM (no result: USP2a inh)
Nc1nc(-c2ccc3ccccc3c2)cc(-c2cc(-c3ccc4ccccc4c3)nc(N)n2)n1	none (no result: USP2a inh)
CCc1c2c(nc3cccc(C(C)C)c13)-c1cccc(=O)n1C2	Casp1 inh inconclusive, CRE Fsk mod 12.6µM (no result: USP2a inh)
COC(=O)Cn1c(C(=O)N2CCCC2)cc2c1C[C@H]1CN(C(=O)c3ccccc3)[C@@](Cc3ccccc3)(C(=O)OC)[C@@H]21	TSHR agonist inconclusive, HEK293 cAMP ctrl 20µM (no result: USP2a inh)
CCCc1ccc2c(N)c(C#N)sc2n1	CRE Fsk mod 10µM
Cc1ccc2c(c1)N(CCC(=O)NCCCOC(C)C)C(=O)C(C)O2 (stereo unspecified)	CRE Fsk mod 13µM
CN(Cc1ccco1)c1ncnc2ccc(-c3ccccc3Cl)cc12	TSHR agonist inconclusive, HEK293 cAMP ctrl inconclusive, CRE Fsk mod inconclusive
CSc1ccc(-c2c(C#N)c(N)nc3c2CCCC3)cc1	CRE Fsk mod inconclusive, USP2a inh inconclusive (no result: TSHR agonist)
COc1ccc(-c2nc3cnc(N4CCOCC4)nc3n(C3CC3)c2=O)cc1	TSHR agonist inconclusive, Casp7 inh inconclusive, HEK293 cAMP ctrl inconclusive, CRE Fsk mod 1.26µM (no result: Casp1 inh)
CC(C)Nc1nc(NC(C)C)nc(C(N)=O)n1	none
O=C(COC(=O)Cc1cn2ccsc2n1)NC12CC3CC(CC(C3)C1)C2	none
Clc1ccccc1-c1nccc(NCc2cccs2)n1	TSHR agonist inconclusive, HEK293 cAMP ctrl inconclusive, CRE Fsk mod inconclusive
CC1CCC2C(=O)N3C(CCC(C)[C@H]3c3cccc(N4CCCC4=O)c3)C(=O)N2C1c1cccc(N2CCCC2=O)c1 (stereo partly specified)	none (no result: CRE Fsk mod, USP2a inh)
COC(=O)C1=C(C)NC(C)=C(C(=O)OC)C1C1CC=CCC1 (stereo unspecified)	TSHR agonist 20µM (no result: CRE Fsk mod, USP2a inh)
N=C(N)SCCN1CCCCC1	TSHR agonist inconclusive, HEK293 cAMP ctrl inconclusive (no result: USP2a inh)
Cc1ccc(Cn2nnc3c(=O)n(Cc4cccc(C)c4)cnc32)cc1	TSHR agonist inconclusive, HEK293 cAMP ctrl inconclusive, CRE Fsk mod inconclusive
COc1ccc(CNc2ncncc2-c2cccnc2)c(OC)c1	CRE Fsk mod inconclusive
C=CCn1c(N)c(C(=O)OCCC)c2nc3ccccc3nc21	Casp7 inh inconclusive, CRE Fsk mod 10µM (no result: Casp1 inh)
C=CC(=O)OCCOCCOC(=O)C=C	TSHR agonist inconclusive, CRE Fsk mod inconclusive (no result: USP2a inh)
COC(=O)c1c(-c2cccnc2)csc1NC(=O)c1cc(C)on1	CRE Fsk mod 2.5µM
CCN(CC)S(=O)(=O)c1cccc(-c2nnc(SCC#N)n2Cc2ccccc2)c1	TSHR agonist inconclusive, HEK293 cAMP ctrl inconclusive
CC(C)(C)c1ccc(O)c(CN(Cc2cc(C(C)(C)C)ccc2O)C2CCCCC2)c1	none (no result: USP2a inh)
